1 molecule from the supplement of paper PMC8728848 can be followed below.

Many of the other results were omitted from the sample, so the strongest signals are more common in it than they were.

Holding throughout (assay): glycan array binding signal (z-score within array); higher = stronger binding
Holding throughout (conditions): glycan notation: IUPAC condensed, linker removed

Test [1] addresses GlcNAc(b1-3)Gal(b1-4)Glc. The procedure, abridged:
(§1)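 The Consortium for Functional Glycomics database supplied 3228 glycan arrays, of which those lacking an available protein sequence were dropped. The binding signal, a within-array Z-score, was averaged across arrays of the same protein sequence and across linkers. Negative scores can be read as non-binding.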

The target of test [2] is GlcNAc(b1-3)Gal(b1-4)GlcNAc(b1-3)Gal(b1-4)GlcNAc(b1-3)Gal(b1-4)GlcNAc(b1-3)Gal(b1-4)GlcNAc(b1-2)Man(a1-3)[GlcNAc(b1-3)Gal(b1-4)GlcNAc(b1-3)Gal(b1-4)GlcNAc(b1-3)Gal(b1-4)GlcNAc(b1-3)Gal(b1-4)GlcNAc(b1-2)Man(a1-6)]Man(b1-4)GlcNAc(b1-4)[Fuc(a1-6)]GlcNAc. The procedure, abridged: as §1
The target of test [3] is GlcNAc(b1-3)Gal(b1-4)GlcNAc(b1-3)GalNAc. The essentials: as §1
The target in test [4] is GlcNAc(b1-3)Gal(b1-4)GlcNAc(b1-6)[GlcNAc(b1-3)]Gal(b1-4)GlcNAc. The essentials: as §1
Test [5] concerns the target GlcNAc(b1-3)[GlcNAc(b1-4)][GlcNAc(b1-6)]GlcNAc. The procedure, abridged:
as §1

Test [6] concerns the target GlcNAc(b1-4)GlcNAc(b1-4)GlcNAc(b1-4)GlcNAc(b1-4)GlcNAc. The procedure, abridged: as §1
Test [7] addresses Kdn(a2-6)Gal(b1-4)GlcNAc. The essentials:
as §1

Test [8] has as its target Man(a1-2)Man(a1-6)[Man(a1-3)]Man(a1-6)[Man(a1-2)Man(a1-2)Man(a1-3)]Man. The essentials: as §1
For test [9], the target named is Neu5Ac(a2-3)Gal(b1-4)GlcNAc(b1-2)[Neu5Ac(a2-3)Gal(b1-4)GlcNAc(b1-4)]Man(a1-3)[GlcNAc(b1-4)][Neu5Ac(a2-3)Gal(b1-4)GlcNAc(b1-2)[Neu5Ac(a2-3)Gal(b1-4)GlcNAc(b1-6)]Man(a1-6)]Man(b1-4)GlcNAc(b1-4)GlcNAc. The essentials: as §1
Test [10] deals with Neu5Ac(a2-3)Gal(b1-4)[Fuc(a1-3)]GlcNAc(b1-3)Gal(b1-4)[Fuc(a1-3)]GlcNAc(b1-3)Gal(b1-4)[Fuc(a1-3)]GlcNAc. The procedure, abridged:
as §1

The target of test [11] is Neu5Ac(a2-3)GalNAc. The procedure, abridged: as §1
Test [12] deals with Neu5Ac(a2-6)Gal(b1-4)GlcNAc(b1-2)Man(a1-3)[Gal(b1-4)GlcNAc(b1-2)Man(a1-6)]Man(b1-4)GlcNAc(b1-4)GlcNAc. The procedure, abridged: as §1
The target of test [13] is Neu5Ac(a2-6)Gal(b1-4)GlcNAc(b1-2)Man(a1-6)Man(b1-4)GlcNAc(b1-4)GlcNAc. The procedure, abridged:
as §1

Test [14] deals with Neu5Ac(a2-6)Gal(b1-4)GlcNAc(b1-3)Gal(b1-4)GlcNAc(b1-6)[Gal(b1-3)]GalNAc. The procedure, abridged: as §1
Test [15] deals with Neu5Ac(a2-6)Gal(b1-4)GlcNAc(b1-6)[Gal(b1-3)GlcNAc(b1-3)]Gal(b1-4)Glc. The essentials:
as §1

In test [16] the target is Neu5Ac(a2-6)Gal(b1-4)GlcNAc6S. The procedure, abridged:
as §1

For test [17], the target named is Neu5Gc(a2-3)Gal(b1-3)[Fuc(a1-4)]GlcNAc. The procedure, abridged: as §1

B1: pTFF2 (Sus scrofa), P01359 (protein)
chain: KPAACRCSRQDPKNRVNCGFPGITSDQCFTSGCCFDSQVPGVPWCFKPLPAQESEECVMEVSARKNCGYPGISPEDCAARNCCFSDTIPEVPWCFFPMSVEACHY
Turning to B1, the “glycan array binding signal (z-score)” value in test [1] was -0.368; in test [2], 4.15; in [3] it was 3.21; in test [4] it was -0.954; in [5], 0.277; in test [6], -0.168. Besides, the “glycan array binding signal (z-score)” value in test [7] is 0.54; in test [8], 0.712; in test [9], 6.13; in test [10] it was -0.094; in [11] it was 1.05; in [12] it was 0.708. Besides, the “glycan array binding signal (z-score)” value in test [13] is 2.29; in [14] it was -0.859; in [15] it was -0.007; in test [16] it was -1.45; in test [17], 0.024.
